# Source: PubChem BioAssay (NCI)
# About 83,000 compounds went through this panel and 20% of them were active in at least one assay; those are over-represented in the sample as a whole.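 Single-dose data. Exposure time 48 hours. Values below 10 considered active.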 A number with no mark means an inactive call. The source made the active and inactive calls.
# What was measured:
# Test in all cases: NCI-60 one-dose screen, 48 h (100 = growth as untreated, 0 = no growth, -100 = all killed)
# Conditions in all cases: 10 µM
# NCI-H23 lung = tested on: NCI-H23 lung
# NCI-H226 lung = tested on: NCI-H226 lung
# HOP-62 NSCLC = tested on: HOP-62 NSCLC
# NCI-H460 lung = tested on: NCI-H460 lung
# HOP-92 NSCLC = tested on: HOP-92 NSCLC
# NCI-H522 lung = tested on: NCI-H522 lung
# A549/ATCC NSCLC = tested on: A549/ATCC NSCLC
# COLO 205 colon = tested on: COLO 205 colon
# DU-145 prostate = tested on: DU-145 prostate
# K-562 leukemia = tested on: K-562 leukemia
# MDA-MB-231 breast = tested on: MDA-MB-231 breast
# SF-268 CNS = tested on: SF-268 CNS
# SF-295 CNS = tested on: SF-295 CNS
# SF-539 CNS = tested on: SF-539 CNS
# UACC-257 melanoma = tested on: UACC-257 melanoma
# M14 melanoma = tested on: M14 melanoma
# 786-0 renal = tested on: 786-0 renal
# RXF 393 renal = tested on: RXF 393 renal
SMILES,growth (NCI-H23 lung),growth (NCI-H226 lung),growth (HOP-62 NSCLC),growth (NCI-H460 lung),growth (HOP-92 NSCLC),growth (NCI-H522 lung),growth (A549/ATCC NSCLC),growth (COLO 205 colon),growth (DU-145 prostate),growth (K-562 leukemia),growth (MDA-MB-231 breast),growth (SF-268 CNS),growth (SF-295 CNS),growth (SF-539 CNS),growth (UACC-257 melanoma),growth (M14 melanoma),growth (786-0 renal),growth (RXF 393 renal)
COc1ccccc1N1CCCSC1=Nc1ccccc1,104%,107%,-5.39% (active),99.7%,68.4%,71.9%,99.2%,104%,99.7%,78.4%,101%,99%,80.2%,98.9%,43.7%,63.3%,,
Cc1ccc(C2NC(=S)N3C(c4ccc(C)cc4)NC(=S)N23)cc1 (configuration not stated),38.9%,63.1%,-45.6% (active),9.7% (active),-3.05% (active),-39.2% (active),32%,44%,18.7%,5.27% (active),59.4%,37.6%,6.72% (active),13.9%,-22.5% (active),-26.5% (active),,
CN(C)c1ccc(/C=N/NC(=O)c2ccccc2Nc2cccc(C(F)(F)F)c2)cc1,91.2%,101%,79.6%,96.3%,73%,83.2%,,111%,,77.8%,70.9%,93.7%,111%,105%,101%,105%,90.1%,
O=C(COc1cccc(/C=C2\CSc3ccc(Cl)cc3C2=O)c1)c1ccc(Cl)cc1,75.1%,84.3%,83.6%,91.3%,15.6%,36.8%,,115%,,17.3%,32%,88.2%,81.2%,80.3%,84.6%,94.7%,94.6%,
CCN(CC)CCCC(C)Nc1c2ccc(Cl)cc2nc2ccc(OC)cc12 (configuration not stated),44.7%,36.7%,3.18% (active),2.49% (active),27.7%,21.1%,17.1%,-71.9% (active),16.1%,0.665% (active),19.8%,30.4%,26.8%,,-89.3% (active),,25.6%,-16.1% (active)
Nc1nc(N)c(N)c(Nc2ccc(CCO)cc2)n1,98.3%,96.2%,95.6%,108%,118%,91.9%,102%,95.5%,102%,,95.3%,103%,105%,111%,103%,97.2%,109%,109%
CC(=O)OC1CC2C(C)(C)CCC[C@]2(C)C2=C1C(O)=C(C(C)C)C(=O)C2=O (some centres not stated),9.91% (active),-71.1% (active),-40.3% (active),-39.8% (active),-79.2% (active),58.6%,6.64% (active),-38.5% (active),-62.7% (active),,-17.8% (active),15.7%,-53.1% (active),-7.95% (active),-12% (active),-43% (active),-3.43% (active),-59.8% (active)
CCn1cc(C(=O)O)c(=O)c2cc(F)c(N3CCNCC3)cc21,108%,92.3%,108%,104%,115%,104%,103%,102%,106%,96.6%,100%,103%,93%,,106%,117%,108%,118%
CC(C)c1ccc(C(C)C(=O)N(CC2=C(C(C)c3ccccn3)c3ccccc3C2)C(C)C)cc1 (configuration not stated),26.3%,57.1%,59.2%,23.1%,20.3%,24.9%,36%,35.7%,57.6%,24.5%,48.4%,46%,25.6%,61.4%,49.3%,48.1%,40.9%,45.6%
